# Screens (PubChem)
# Cycloheximide cs: affects cycloheximide protein synthesis inhibition readout, counter-screen. cell reporter, cycloheximide protein synthesis inhibition counterscreen. max response, %. 300,000 compounds, 12% hits; in the data active means max response mostly above about 13%, no sharp cut-off; inactive means mostly below about 14%; further: read at 38.3 µM for the half of the compounds with a filed dose; 0% is about no effect
# AmpC inh detg: blocks E. coli AmpC beta-lactamase in detergent assay. AmpC hydrolysis of nitrocefin, absorbance 480 nm, 0.01% Triton. Potency, µM (series often up to 114 µM), for inactives: at the highest dose activity change, negative = inhibition, most hits filed as inhibitors. 370,000 compounds, 0.041% hits;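 further: potency means the concentration at half of the fitted maximal effect; 0% = no-compound wells and -100% = no-enzyme wells; nearly all actives have a fitted effect of over 25% in size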
# Target sequence (P00811 whole entry, looked up): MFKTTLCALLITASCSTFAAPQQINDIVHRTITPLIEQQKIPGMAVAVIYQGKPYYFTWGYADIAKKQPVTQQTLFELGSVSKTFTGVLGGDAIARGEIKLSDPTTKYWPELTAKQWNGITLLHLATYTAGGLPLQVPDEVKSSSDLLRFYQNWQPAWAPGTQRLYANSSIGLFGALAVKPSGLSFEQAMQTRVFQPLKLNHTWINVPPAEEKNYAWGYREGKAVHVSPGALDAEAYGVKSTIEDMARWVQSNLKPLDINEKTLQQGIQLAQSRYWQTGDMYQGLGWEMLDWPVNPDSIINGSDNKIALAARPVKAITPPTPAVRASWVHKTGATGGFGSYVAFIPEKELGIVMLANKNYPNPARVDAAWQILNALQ
#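 AmpC (5.3 nM in the dispensed reagent) in 20 mM phosphate pH 7.0 with 0.01% (detergent screen) or 0.0001% Triton X-100 was preincubated with compounds for 15 min at room temperature. Nitrocefin was then added from an 800 uM solution, and hydrolysis was followed at 480 nm.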
# Shiga toxin inh: blocks Shiga toxin action in Vero cells. inhibition, % at 38.7 µM. 290,000 compounds, 9.2% hits. Vero cells, Shiga toxin protein synthesis inhibition reporter; in the data active means inhibition mostly above about 28%, no sharp cut-off; inactive means mostly below about 43%; further: 0% is about no effect
# AMA1 RON2 block: disrupts binding of P. falciparum AMA1 to RON2; AlphaScreen AMA1-biotinylated RON2 peptide binding; Potency, µM (series often up to 58.2 µM), for inactives: top-dose activity change, negative = inhibition, usual class: inhibitors; 360,000 compounds, 0.2% hits;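 further: potency means the concentration at half of the fitted maximal effect; 0% = vehicle wells and -100% = peptide control; nearly all actives have a fitted effect of over 45% in size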
#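 AMA1 (3D7) with his tag at 25 nM final met compounds first, then biotinylated RON2 peptide at 25 nM; detection used donor plus acceptor beads, 10 µg/mL apiece, read by AlphaScreen after 30 min at room temperature.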
# AmpC inh no detg: AmpC beta-lactamase inhibition without detergent. P00811. AmpC nitrocefin hydrolysis, absorbance 480 nm, 0.0001% Triton. Potency, µM (titrated, usually from 57.1 µM), inactives show at the top dose activity change, negative = inhibition, actives largely listed as inhibitors. 330,000 compounds, 0.52% hits. AID 485341;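 further: potency means the concentration at half of the fitted maximal effect; plate controls were no compound for no effect and no enzyme for full effect; nearly all actives have a fitted effect of over 20% in size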
#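 AmpC (5.3 nM in the dispensed reagent) in 20 mM phosphate pH 7.0 with 0.01% (detergent screen) or 0.0001% Triton X-100 was preincubated with compounds for 15 min at room temperature. Nitrocefin was then added from an 800 uM solution, and hydrolysis was followed at 480 nm.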
# SARS PLP yeast: SARS-CoV PLP inhibition in yeast | S. cerevisiae expressing SARS-CoV PLpro, growth rescue | Potency, µM (top dose mostly 32.9 µM), for the others: at the highest dose activity, positive = growth rescue, usual class: activators | AID 485353 | 330,000 compounds, 0.19% hits; calls by dose curve; further: potency means the concentration at half of the fitted maximal effect; 0% is about no effect; nearly all actives have a fitted effect of over 55% in size
# * = called active by the depositor; ? = inconclusive; / = not tested or not shown; + = active, no number; [ ] = dose if it differs, or a comment. Only a selection was taken, and hits are over-represented in it overall. Unless noted, the call rests on the fitted dose curve; in most records, active means well fitted curve in the direction sought with a large enough effect; inconclusive means small, poorly fitted or top-dose-only effect, or another doubt; inactive means no such curve, though single readings can be large; an effect the other way counts as inactive or inconclusive.
SMILES,Cycloheximide cs,AmpC inh detg,Shiga toxin inh,AMA1 RON2 block,AmpC inh no detg,SARS PLP yeast
Cc1cc(C)nc(SCc2csc(N)n2)n1,28*,2%,64,11%,-22%,5%
Cc1ccc(C(=O)OCC(=O)Nc2c(C)n(C)n(-c3ccccc3)c2=O)cc1[N+](=O)[O-],-2,-7%,-10,-2%,2%,-1%
CC(=O)Oc1cc(OC(C)=O)c2c(=O)c(-c3ccc4c(c3)OCCCO4)c(C)oc2c1,8.3*,2%,16,7%,21%,-4%
O=C(N[C@@H](Cc1ccccc1)C(=O)NC1CCCCC1)c1ccco1,14,3%,23*,0%,7%,13%
O=C(c1ccc(Oc2ccccc2)cc1)c1nc2c(n1O)CCCC2,21*,7%,47,30%,-21%,-41%
CN(C)/C=N/c1nccc(-c2cccs2)n1,23,-9%,18,-3%,0%,-3%
COc1ccc(C(=O)COC(=O)CCC(=O)c2cccs2)cc1,27,4%,2,14%,-22%,-2%
CCCCNC(=O)CSc1nc(N)c(C(=O)Nc2ccc(OC)cc2)s1,30*,1%,28*,6%,-39%,0%
Cc1sc2ncnc(OCC(=O)N3CCN(S(=O)(=O)c4ccc(Cl)cc4)CC3)c2c1C,10*,-8%,14,21%,56%,0%
COc1ccc(N=Nc2[nH]c3ccc(C)cc3c2O)cc1,22*,-13%,35*,-11%,-39%,-4%
CN(C)/C=N/c1c(C#N)cnn1-c1ccccc1,-1,?,-8,-3%,-17%,-1%
CNC(=O)NC(=O)CSc1nc(-c2cccs2)c(C#N)c(=O)[nH]1,-1,5%,-13,-1%,-8%,1%
CCn1c(O)c(/C=N/NC(=O)c2ccncc2)c(=O)[nH]c1=S,7,?,-3,-4%,-31%,1%
O=C(Nc1ccc(F)cc1F)c1cc2n(n1)C(C(F)(F)F)C1CCCCC1N2 (configuration not stated),30*,?,84*,8%,-37%,-8%
CC(=O)NC(=S)NNC(=O)COc1ccc([N+](=O)[O-])cc1,-1,1%,-18,94%,-13%,2%
COc1ccc(/C=N/c2oc(-c3ccccc3)cc2C#N)cc1,16*,-1%,28,27%,-15%,-10%
CC(OC(=O)c1ccc2c(c1)OCCO2)C(=O)c1ccccc1 (configuration not stated),/,-7%,/,0%,-11%,-4%
O=C(O)COc1ccccc1/C=N/NC(=O)c1ccc2c(c1)OCCO2,-4,0%,-9,2%,-24%,-6%
Cc1cc(C)cc(NC(=O)CN(c2ccc(F)cc2)S(C)(=O)=O)c1,6,-1%,50,3%,11%,0%
CC(C)CC(=O)N1CCN(c2ccc([N+](=O)[O-])cc2Cl)CC1,11,-9%,-6,-15%,26%,-35%
ClCC(Br)CBr (configuration not stated),/,-11%,/,0%,-2%,-2%
COc1ccccc1Cc1c(-c2ccc(Cl)cc2)nc2ccc(Br)cn12,/,/,/,-9%,/,/
Cc1noc(C)c1COc1ncnc2ccccc12,-2,2%,-10,1%,-13%,-3%
COc1ccccc1C(=O)Nc1c(C)cc(Br)cc1C,11,-6%,18,9%,-12%[2.29 µM],0%
O=C(NCC(=O)N1CCN(Cc2ccccc2)CC1)c1ccc(Br)o1,14*,-13%,16,0%,4%,?
SMILES,Cycloheximide cs,AmpC inh detg,Shiga toxin inh,AMA1 RON2 block,AmpC inh no detg,SARS PLP yeast
O=C(COC(=O)c1ccc(O)cc1)Nc1cccc(S(=O)(=O)N2CCCCC2)c1,0,2%,-6,0%,8.9µM*,1%
CN(CCC1CCCCO1)C(=O)CCc1nnc(Cc2c[nH]c3ccccc23)o1 (configuration not stated),-3,2%,8,-2%,54%,27%
O=C(c1ccc2nc(N3CCCCC3)sc2c1)N1CCN(Cc2ccc3c(c2)OCO3)CC1,30*,?,+,?,32µM*,3%
CC1CCC(=NNC(=O)Cc2ccccc2)CC1 (configuration not stated),14*,?,9,6%,-33%,-4%
COc1ccc(Cl)cc1NC(=O)c1sc2nc3c(cc2c1N)N1CCC3CC1,/,5%,/,/,/,/
COCCN(CCOC)C(=O)c1cc2sc3ccccc3c2s1,12,-9%,68,9%,100%,-8%
COc1ccc(CCNC(=O)c2ccc3c(c2)OCO3)cc1,27*,?,62,5%,-13%,0%
O=C(COc1ccc(Cl)cc1)Nc1cc(-c2ccccc2)no1,/,19%,/,/,/,/
CCCCOc1ccc(C(=O)N/C(=C/C=C/c2ccccc2)C(=O)O)cc1,3,0%,-4,-7%,-18%,1%
Cn1nc2sc3ccccc3n2c(=O)c1=O,3,-13%,-2,-3%,0%,0%
C/C(Cn1cnc([N+](=O)[O-])n1)=N\NC(=O)c1ccc(Br)cc1,18*,4%,44*,38%,-29%,2%
CCC1(CC)NC(=O)N(CC(=O)OCn2nnc3ccccc3c2=O)C1=O,9,9%,20,0%,55%,7%
CSc1n[nH]c(NCc2ccc(C)cc2)n1,40*,-10%,72*,17%,-16%,-8%
CC(=O)N1CCN(C2=NC(=O)C(=C3CCCCC3)S2)CC1,15,-13%,19*,5%,-9%,-8%
CC(O)CNc1ncnc2cc(-c3ccc(F)cc3)sc12 (configuration not stated),15*,-4%,79*,16%,-2%,-1%
C=CCn1cccc(C(=O)Nc2ccc(C)cc2)c1=O,77*,-6%,102*,7%,8%,-5%
C/C(=N\NC(=O)c1ccoc1C)c1ccc(Cl)s1,41*,?,87*,42%,-10%,3%
COc1ccc(CC(=O)NCCc2ccc3c(c2)OCO3)cc1OC,/,/,/,-14%,/,/
CC(=O)Nc1nc(-c2ccc3c(c2)CCO3)cs1,29*,?,74*,6%,-32%,0%
Cc1cccc(NC(=O)CN(C)S(=O)(=O)c2cccs2)c1,15*,-2%,101*,-3%,-30%,-4%
